Measured values reported in PubChem BioAssay (NCATS).
Results filed as inconclusive are left out. Values without a mark were called inactive. Calls follow the shape of the dose curve; as a rule, active = well fitted inhibition curve with a large enough effect; inconclusive = small, poorly fitted or top-dose-only effect; inactive = no such curve, though single readings can be large or run the other way.

Biological target: Retinaldehyde dehydrogenase 3 (Homo sapiens) (UniProt P47895)
Assay: qHTS for Inhibitors of the Aldehyde Dehydrogenase Family (ALDH1A3) Primary screen (AID 2061315);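 also: plate controls were DMSO vehicle for no effect and reference inhibitor for full effect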
Conditions: ALDH inhibition qHTS; series mostly up to 56 µM; activity change, negative = inhibition: at the top concentration

SMILES | activity change, negative = inhibition
COc1ccccc1N1CCN(CCCCNC(=O)c2ccc(-c3cscn3)cc2)CC1 | 16.4%
CO[C@@H]1[C@@H](O[C@H]2O[C@@H](C)[C@H](O[C@@H]3C[C@](C)(O)[C@H](O)[C@@H](C)O3)[C@@H](N(C)C)[C@@H]2O)[C@@H](CC=O)C[C@@H](C)[C@@H](O[C@H]2CC[C@H](N(C)C)[C@H](C)O2)/C=C/C=C/C[C@@H](C)OC(=O)C[C@H]1O | 4.23%
CCOc1ccc(-c2nc(-c3cccc4c3CCC4NCCO)no2)cc1OCC (stereo not drawn) | -3.45%
CC(C)Nc1nc(Nc2ccccc2)nc(-c2ccccc2)n1 | -8.39%
Cc1ccc(Cl)cc1N(CC(=O)Nc1c(F)cccc1F)S(C)(=O)=O | -0.099%
CN1CCC(Nc2nc(Nc3ccc(Oc4ccccc4)cc3)c3c(=O)[nH]cc(Br)c3n2)CC1 | 1.45%
COc1cccc(-c2ccc([C@@H](Oc3cc(-c4ccc(C[C@H](N)C(=O)O)cc4)nc(N)n3)C(F)(F)F)cc2)c1 | 7.33%
O=C(O)c1cc(N(Cc2ccc(C3CCCCC3)cc2)C(=O)c2ccc(Oc3ccccc3)cc2)ccc1O | -12.1%
CCCCCCOc1cc2c(cc1N(C)c1ncc(C(=O)O)cn1)C(C)(C)CCC2(C)C | 2.34%
CCCN1CCC[C@@H](c2cccc(S(C)(=O)=O)c2)C1 | -7.68%
Cc1c(C(=O)NCc2cccnc2)nn(-c2ccc(Cl)cc2Cl)c1-c1ccc(Cl)cc1 | 9.15%
CC(C)c1nnc(-c2ccc(-c3ccccc3)nc2)n1-c1cccc2nonc12 | -0.941%
CC1(C(=O)Nc2ccc(F)nc2)CCCN1c1nc(Nc2cc(C3CC3)[nH]n2)c2cccn2n1 (stereo not drawn) | 20.1%
